In the library only some 2.8% were active in any assay of this set; here they are far more common.
SENP6 block = SENP6 protease inhibitors, primary screen, biochemical, luminescence, uHTS. inhibition, % at 10 µM. Sentrin-specific protease 6 (Homo sapiens), Q9GZR1. 1.8% of 330,000 active. Recombinant SENP6 catalytic domain, aminoluciferin luminescence;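 active means inhibition above about 50% at the single tested dose, limit read from the data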
Target sequence (Q9GZR1 628-1112 limits assumed): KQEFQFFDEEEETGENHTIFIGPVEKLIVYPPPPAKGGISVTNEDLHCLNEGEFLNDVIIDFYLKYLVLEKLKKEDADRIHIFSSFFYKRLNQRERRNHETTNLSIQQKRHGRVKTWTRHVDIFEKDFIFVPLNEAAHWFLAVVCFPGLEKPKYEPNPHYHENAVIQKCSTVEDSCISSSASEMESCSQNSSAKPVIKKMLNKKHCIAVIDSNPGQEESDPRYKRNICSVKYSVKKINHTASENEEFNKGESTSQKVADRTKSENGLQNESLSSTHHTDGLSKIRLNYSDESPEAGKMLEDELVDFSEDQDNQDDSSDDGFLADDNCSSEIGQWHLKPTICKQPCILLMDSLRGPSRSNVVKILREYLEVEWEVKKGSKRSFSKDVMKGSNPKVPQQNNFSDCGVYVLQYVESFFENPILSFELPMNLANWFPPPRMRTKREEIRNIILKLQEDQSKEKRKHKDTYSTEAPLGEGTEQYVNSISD
SENP7 block = SENP7 protease inhibitors, primary screen, biochemical, luminescence, uHTS | 1.5% of 330,000 active | inhibition, % at 5 µM | Sentrin-specific protease 7 (Homo sapiens), Q9BQF6 | recombinant SENP7, Z-RLRGG-aminoluciferin luminescence, 40 min;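 active means inhibition above about 50% at the single test dose, limit read from the data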
SENP8 block-1 = SENP8 protease inhibitors, primary screen, biochemical, luminescence; inhibition, % at 10 µM; purified SENP8, Z-RLRGG-aminoluciferin cleavage; 1.2% of 330,000 active; Sentrin-specific protease 8 (Homo sapiens), Q96LD8; in the data active means inhibition above about 50%
Target sequence (Q96LD8 whole entry, looked up): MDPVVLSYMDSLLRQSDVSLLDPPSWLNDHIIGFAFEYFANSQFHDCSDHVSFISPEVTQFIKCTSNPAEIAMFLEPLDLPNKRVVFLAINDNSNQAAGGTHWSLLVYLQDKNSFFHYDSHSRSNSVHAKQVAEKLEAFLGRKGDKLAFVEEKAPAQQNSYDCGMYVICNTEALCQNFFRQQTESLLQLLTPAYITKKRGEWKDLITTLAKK
SENP8 block-2 = human SENP8 protease inhibitors, primary screen, biochemical, fluorescence, Nedd8 protein substrate, uHTS | recombinant SENP8 | 0.64% of 360,000 active | inhibition, % at 20 µM | AID 602440, 2012 | Sentrin-specific protease 8 (Homo sapiens), Q96LD8; in the data active means inhibition mostly above about 40%, no sharp cut-off; inactive means mostly below about 27%
Platelet DG rel = inhibitors of platelet dense granule secretion, primary screen, cell-based, MLPCN, human platelets; human platelet-rich plasma, SFLLRN dense granule ATP release, luminescence; inhibition, %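 (compounds screened at 7.5 µM in platelet-rich plasma)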; 0.22% of 300,000 active; AID 1663, 2009;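 active means mean replicate score, as percent of positive control, at or above 50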
HSP90 refold inh = HSP90 inhibitors, primary screen, cell lysate, luminescence; inhibition, % at 5.6 µM; 0.91% of 290,000 active; Heat shock protein HSP 90 (rabbit reticulocyte lysate; luciferase refolding); Rabbit reticulocyte lysate, luciferase refolding luminescence, 3 h;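 active means inhibition above the screen-wide mean plus 3 SD, computed separately per campaign, cut at about 16% in these data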;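 further: inhibitors lower the luminescence because luciferase stays unfolded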
Each line names hits and unclear results; the compound was inactive in the other large screens.

O=Cc1cc(N=Nc2cccc(C(=O)O)c2)ccc1O	SENP6 block 95, SENP7 block 98, SENP8 block-1 97
COC(=O)c1c(-c2ccccc2)csc1NC(=O)c1ccco1	none
Cc1ccc(-n2nc3ccc(NC(=O)c4ccco4)cc3n2)cc1	none
COc1ccccc1/C=C1\CCC(C2CCCC2)C1=O (stereo unspecified)	none
O=C(O)c1ccc2c(c1)C(=O)N([C@H](Cc1cccc3ccccc13)C(=O)O)C2=O	none (no result: SENP6 block, SENP7 block, SENP8 block-1, Platelet DG rel, HSP90 refold inh)
COC(=O)[C@]1(C)N[C@H](CN(C)C(=O)C2CCCCC2)[C@@H]2C(=O)N(Cc3ccccc3)C(=O)[C@@H]21	none (no result: Platelet DG rel, HSP90 refold inh)
COCCN(CC(=O)Nc1cccc(C)c1C)C(=O)c1oc2ccccc2c1C	none (no result: Platelet DG rel, HSP90 refold inh)
N#Cc1ccccc1Sc1ccccc1N	none
CCOC(=O)/C(C#N)=C/c1cc(C)n(-c2ccc(Br)cc2)c1C	none (no result: SENP8 block-2)
O=C1c2ccccc2C(=O)N1OS(=O)(=O)c1ccc(F)cc1	Platelet DG rel 60 (no result: SENP6 block, SENP7 block, SENP8 block-1)
CCOC(=O)C1=CCC(c2ccccc2)N(S(=O)(=O)c2ccccc2C)C1 (stereo unspecified)	none (no result: SENP6 block, SENP7 block, SENP8 block-1, Platelet DG rel, HSP90 refold inh)
COc1ccc(/C=C/C(=O)c2cc3c(cc2N)OCO3)cc1	SENP6 block 94.9, SENP7 block 95.7, SENP8 block-1 96.2
C#CCN(C[C@@H]1[C@@H](OC(=O)NCc2ccc(OC)c(OC)c2)[C@@H](OC(=O)NCc2ccc(OC)c(OC)c2)CN(C(=O)OC(C)C)N1C(=O)OC(C)C)S(=O)(=O)c1ccc(C)cc1	none (no result: SENP6 block, SENP7 block, SENP8 block-1, Platelet DG rel, HSP90 refold inh)
COCCN1C[C@@H](CO)O[C@@H](n2cnc3c(NC(C)C)ncnc32)C1	none (no result: SENP6 block, SENP7 block, SENP8 block-1, Platelet DG rel, HSP90 refold inh)
O=C(c1ccc(Cl)cc1)N1CCCCC(Sc2nnc(-c3ccc4c(c3)OCO4)o2)C1=O (stereo unspecified)	HSP90 refold inh 31
O=[N+]([O-])c1ccc(NN=CC2CCCCCC2)c([N+](=O)[O-])c1	none (no result: SENP6 block, SENP7 block, SENP8 block-1, Platelet DG rel, HSP90 refold inh)
COC(=O)c1cc2c(n1S(=O)(=O)c1ccc(C)cc1)C(=O)C(=O)c1[nH]cc(C(=O)OCc3ccccc3)c1-2	SENP8 block-2 108.4 (no result: SENP6 block, SENP7 block, SENP8 block-1, Platelet DG rel, HSP90 refold inh)
Cn1c2ccccc2c(=O)c2c(=O)n(-c3ccc(F)cc3)c(-c3cccs3)nc21	none
O=C1/C(=C/c2ccco2)SC(=S)N1CC1CCCO1 (stereo unspecified)	SENP8 block-2 42
COc1ccc(-c2cn3c(C)c(C(=O)Nc4cc(NC(C)=O)ccc4OC)sc3n2)cc1	HSP90 refold inh 54
COc1cccc(-c2ncc3ccccc3c2COC(=O)CCCC(=O)O)c1	none (no result: Platelet DG rel, HSP90 refold inh)
Cc1cc(C)nc(SCc2csc(-c3ccccc3)n2)n1	SENP6 block 59.7
O=C(Nc1nccs1)c1ccc(-c2ccccc2[N+](=O)[O-])o1	none
Cc1ccc(C2CC(c3ccccc3OC(F)F)Nc3ncnn32)cc1 (stereo unspecified)	Platelet DG rel 51
S=C1c2ccccc2CN1c1ccccc1	none
CN(C)CCCN(C(=O)c1ccc([N+](=O)[O-])s1)c1nc2cc3c(cc2s1)OCCO3	SENP8 block-1 54.8
COc1ccc(CNC(=O)c2c(N)n(CCCN3CCOCC3)c3nc4ccccc4nc23)cc1	SENP6 block 68, SENP8 block-1 71
Nc1[nH]n(-c2ccccc2)c(=O)c1N=Nc1ccc2ncsc2c1	SENP8 block-2 55.9
COCCOCCn1c(/C=C/c2ccccc2)nc2ccccc21	SENP6 block 74.5, SENP8 block-1 61.1
COc1cccc(C(c2c(C)[nH]n(-c3ccccc3)c2=O)c2c(C)[nH]n(-c3ccccc3)c2=O)c1OC	SENP8 block-2 73.4
COc1ccc(-c2cc(C(F)(F)F)nc(S(=O)(=O)CCC(=O)N3CCOCC3)n2)cc1	Platelet DG rel 133.8
O=C(O)c1ccc(NC(CSCc2ccc(F)cc2)C(=O)O)c([N+](=O)[O-])c1 (stereo unspecified)	none
COc1ccc(S(=O)(=O)NCC(c2cccnc2)N2CCN(C)CC2)cc1OC (stereo unspecified)	none
COc1ccc(S(=O)(=O)c2ccc(OC)cc2)cc1	none (no result: Platelet DG rel)
NC(=S)N=Nc1c(O)n(C2OC(=O)c3ccccc32)c2ccccc12 (stereo unspecified)	SENP8 block-2 49.3
COc1ccc(NC(=O)N2CCCc3ccccc32)cc1	none
O=[N+]([O-])c1cc(Cl)cc(/C=N/n2cnnc2)c1O	SENP8 block-2 47.2
CC(=O)Oc1ccc2c(=O)c(-c3ccccc3)coc2c1	SENP7 block 59
O=C1NNC(c2ccccc2)=N/C1=C\c1ccccc1	SENP8 block-2 47
CCOC(=O)C1(CCCc2ccccc2)CCN(C(=O)CCOC)CC1	SENP6 block 86.7
O=C(N=Nc1c(O)[nH]c2ccccc12)c1ccc2c(c1)OCO2	SENP6 block 65.6, SENP7 block 90.6
COc1cc(/C=C2\SC(=S)NC2=O)ccc1OS(=O)(=O)c1ccccc1	SENP6 block 59 (no result: SENP8 block-2)
COc1ccc(-n2c(C)cc(C(=O)Cn3nnc4ccccc4c3=O)c2C)cc1	none
COc1ccc2occ(C(=O)c3ccccc3)c2c1	none
COC/C=C/C1=CC2=CC(=O)C(C)(OC(=O)c3cnc4ccccc4n3)C(=O)C2=CN1CC1CC1 (stereo unspecified)	SENP8 block-2 44 (no result: HSP90 refold inh)
Cc1ccccc1CNC(=O)c1ccccc1C(=O)O	HSP90 refold inh 16
CN(CC(=O)Nc1ccccc1Cl)C(=O)Cn1cnc2ccccc2c1=O	none (no result: Platelet DG rel, HSP90 refold inh)
Cn1c(=O)c2c(nc(NCc3ccco3)n2C/C=C/c2ccccc2)n(C)c1=O	Platelet DG rel 74.0 (no result: HSP90 refold inh)
COc1cc(/C=N/NC(N)=O)c(Br)cc1OCC(=O)Nc1ccccc1C	Platelet DG rel 80.2
CC(C)c1ccc(S(=O)(=O)/N=C2/C=C(Sc3ncn[nH]3)C(=O)c3ccccc32)cc1	HSP90 refold inh 59.6 (no result: SENP6 block, SENP7 block, SENP8 block-1, Platelet DG rel)
CCC(CC)C(C(=O)NCc1ccccc1)N(C)Cc1ccc(Cl)c(Cl)c1 (stereo unspecified)	none (no result: SENP6 block, SENP7 block, SENP8 block-1, Platelet DG rel, HSP90 refold inh)
Cc1ccc(C(NC(N)=O)c2ccccc2C)cc1 (stereo unspecified)	none
CCOC(=O)C1(CCCc2ccccc2)CCN(C(=O)CCc2cnn(C)c2)CC1	none
Cc1ccc2c(=O)n3c(nc2c1)C(Cc1ccc(O)cc1)NC(=O)c1cc2ccccc2cc1-3 (stereo unspecified)	none (no result: SENP6 block, SENP7 block, SENP8 block-1, Platelet DG rel, HSP90 refold inh)
COc1cccc(CNC(=O)c2ccccc2NC(=O)C2=C(C)OCCS2)c1OC	none
Cc1cc(C)nc(SCc2csc(N)n2)n1	none (no result: Platelet DG rel)
CCOc1cccc(C(c2c(C)n(C)n(-c3ccccc3)c2=O)c2c(C)n(C)n(-c3ccccc3)c2=O)c1OC	none
Cc1ccc(Nc2c([N+](=O)[O-])ccc3c2=NC2(CCCCC2)N=3)cc1	SENP8 block-2 44.1
c1ccc2cc(N3CCCCC3)ccc2c1	none (no result: SENP6 block, SENP7 block, SENP8 block-1, Platelet DG rel, HSP90 refold inh)
Cc1csc(NC(=O)c2ccc(C)o2)n1	none
Oc1c(C(c2cccs2)N2CCOCC2)sc2ncnn12 (stereo unspecified)	Platelet DG rel 55.5
O=c1[nH]nc(-c2ccccc2)cc1-c1ccccc1	none (no result: HSP90 refold inh)

Source: PubChem
